Among the data in PubChem BioAssay (NCATS) are Potency values, retold here.

Records with an inconclusive call do not appear. Active and inactive are the calls of the source. The call rests on the fitted dose curve; in most records, active means well fitted curve in the direction sought with a large enough effect; inconclusive means small, poorly fitted or top-dose-only effect, or another doubt; inactive means no such curve, though single readings can be large; an effect the other way counts as inactive or inconclusive.

A short description of assay [1]: Quantitative High-Throughput drug screen in 47 multiple myeloma cell lines against the NCATS MIPE library collection: FR4_PLB cell viability assay (AID 1918924; further: nearly all actives have a fitted effect of over 35% in size; further: potency means the concentration at half of the fitted maximal effect). In a few lines:
(§1)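 qHTS of the MIPE 4.0 collection: 500 myeloma cells/well, 48 h drug exposure at 37C in 5% CO2, then CellTiter-Glo for 5 min at room temperature before luminescence reading.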

A short description of assay [2]: Quantitative High-Throughput drug screen in 47 multiple myeloma cell lines against the NCATS MIPE library collection: Delta47_JCRB cell viability assay (AID 1918925; further: nearly all actives have a fitted effect of over 45% in size; further: potency means the concentration at half of the fitted maximal effect). The method in brief: (§2)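 Myeloma cells (500 per well) were exposed to MIPE 4.0 compounds by pin transfer and incubated 48 hours at 37C, 5% CO2. Viability was read as ATP by CellTiter-Glo luminescence, normalised to DMSO (100%) and media-only (0%) wells.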

A short description of assay [3]: Quantitative High-Throughput drug screen in 47 multiple myeloma cell lines against the NCATS MIPE library collection: EJM_DSMZ cell viability assay (AID 1918926; further: nearly all actives have a fitted effect of over 30% in size; further: potency means the concentration at half of the fitted maximal effect). In a few lines:
as §2

Assay [4] can be described thus: Quantitative High-Throughput drug screen in 47 multiple myeloma cell lines against the NCATS MIPE library collection: AMO1_DSMZ cell viability assay (AID 1918927; further: nearly all actives have a fitted effect of over 30% in size; further: potency means the concentration at half of the fitted maximal effect). In a few lines:
as §2

Assay [5] is described as follows: Quantitative High-Throughput drug screen in 47 multiple myeloma cell lines against the NCATS MIPE library collection: ARP1_JJKsccF8 cell viability assay (AID 1918928; further: nearly all actives have a fitted effect of over 40% in size; further: potency means the concentration at half of the fitted maximal effect). The method in brief: (§3)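 Cell viability inhibition in this qHTS is measured via ATP content (CellTiter-Glo) after 48 h drug exposure at 37 °C. Wells hold 500 cells; DMSO-treated wells define 100% and medium-only wells 0%.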

Assay [6] can be described thus: Quantitative High-Throughput drug screen in 47 multiple myeloma cell lines against the NCATS MIPE library collection: ARD_JJKsccE7 cell viability assay (AID 1918929; further: potency means the concentration at half of the fitted maximal effect). In a few lines: as §2
Assay [7] can be described thus: Quantitative High-Throughput drug screen in 47 multiple myeloma cell lines against the NCATS MIPE library collection: Karpas620_DSMZ cell viability assay (AID 1918959). Further: nearly all actives have a fitted effect of over 30% in size. Further: potency means the concentration at half of the fitted maximal effect. In a few lines:
as §1

Assay [8] in a line: Quantitative High-Throughput drug screen in 47 multiple myeloma cell lines against the NCATS MIPE library collection: KHM11_PLB cell viability assay (AID 1918962). Further: nearly all actives have a fitted effect of over 35% in size. Further: potency means the concentration at half of the fitted maximal effect. In a few lines:
as §1

A short description of assay [9]: Quantitative High-Throughput drug screen in 47 multiple myeloma cell lines against the NCATS MIPE library collection: JIM3_ECACC cell viability assay (AID 1918963; further: nearly all actives have a fitted effect of over 35% in size; further: potency means the concentration at half of the fitted maximal effect). The method in brief: as §1
The nature of assay [10]: Quantitative High-Throughput drug screen in 47 multiple myeloma cell lines against the NCATS MIPE library collection: JIM1_ECACC cell viability assay (AID 1918964; further: potency means the concentration at half of the fitted maximal effect). The method in brief:
as §2

The nature of assay [11]: Quantitative High-Throughput drug screen in 47 multiple myeloma cell lines against the NCATS MIPE library collection: H1112_PLB cell viability assay (AID 1918967; further: nearly all actives have a fitted effect of over 30% in size; further: potency means the concentration at half of the fitted maximal effect). The method in brief:
as §2

Assay [12] can be described thus: Quantitative High-Throughput drug screen in 47 multiple myeloma cell lines against the NCATS MIPE library collection: Karpas25_ECACC cell viability assay (AID 1918968; further: nearly all actives have a fitted effect of over 35% in size; further: potency means the concentration at half of the fitted maximal effect). The method in brief: as §2
Assay [13] is described as follows: Quantitative High-Throughput drug screen in 47 multiple myeloma cell lines against the NCATS MIPE library collection: KMS12BM_JCRB cell viability assay (AID 1918971). Further: nearly all actives have a fitted effect of over 35% in size. Further: potency means the concentration at half of the fitted maximal effect. The method in brief:
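Myeloma cell lines, 500 cells per well, exposed to MIPE 4.0 library compounds for 48 h at 37C, 5% CO2. Viability from ATP by CellTiter-Glo luminescence; normalised to DMSO (100%) and media-only (0%) wells.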

The nature of assay [14]: Quantitative High-Throughput drug screen in 47 multiple myeloma cell lines against the NCATS MIPE library collection: KMM1_JCRB cell viability assay (AID 1918960). Further: nearly all actives have a fitted effect of over 30% in size. Further: potency means the concentration at half of the fitted maximal effect. The method in brief:
as §3

The nature of assay [15]: Quantitative High-Throughput drug screen in 47 multiple myeloma cell lines against the NCATS MIPE library collection: Karpas417_ECACC cell viability assay (AID 1918961). The note with it: Karpas417 myeloma viability, CellTiter-Glo ATP luminescence, 48 h; viability (% of DMSO): at 45.8 µM (top of the series). In a few lines:
(§4)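 Luminescent ATP measurement with CellTiter-Glo gives viability, scaled between DMSO-only wells (100%) and media-only wells (0%). Cells, 500 per well, faced library compounds for 48 hours at 37C.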
Background: In ATP-based viability assays light output follows the ATP content of the culture.

The nature of assay [16]: Quantitative High-Throughput drug screen in 47 multiple myeloma cell lines against the NCATS MIPE library collection: KMS27_JCRB cell viability assay (AID 1918970). Further: nearly all actives have a fitted effect of over 30% in size. Further: potency means the concentration at half of the fitted maximal effect. The method in brief: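 Myeloma cells (500 per well) were exposed to MIPE 4.0 compounds for 48 h at 37 °C, 5% CO2; viability was read as ATP luminescence with CellTiter-Glo, normalized to DMSO-only (100%) and media-only (0%) wells.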

A short description of assay [17]: Quantitative High-Throughput drug screen in 47 multiple myeloma cell lines against the NCATS MIPE library collection: INA6_PLB cell viability assay (AID 1918965; further: nearly all actives have a fitted effect of over 55% in size; further: potency means the concentration at half of the fitted maximal effect). In a few lines: as §4
Assay [18] in a line: Quantitative High-Throughput drug screen in 47 multiple myeloma cell lines against the NCATS MIPE library collection: JJN3_DSMZ cell viability assay (AID 1918966; further: potency means the concentration at half of the fitted maximal effect; nearly all actives have a fitted effect of over 50% in size). The method in brief: as §2

Take `Cc1cc(=O)c2c(O)c3c(O)cc(=O)c4c3c3c(cc(O)c1c23)C(C)(C)C=4O`: the Potency in assay [1] was 13.2 µM (active); in assay [2], 0.372 µM (active); in assay [3], 14.8 µM (active); in [4], 5.26 µM (active); in assay [5], 2.96 µM (active); in assay [6], 3.32 µM (active). Moreover, the Potency in [7] is 14.8 µM (active); in [8], 0.372 µM (active); in assay [9] it was 0.235 µM (active); in assay [10] it was 5.9 µM (active); in [11] it was 0.59 µM (active); in assay [12], 0.264 µM (active). Further, the Potency in [13] was 4.69 µM (active).
Take `O=Nc1c(-c2c(O)[nH]c3cc(Br)ccc23)[nH]c2ccccc12`: in [1], the Potency entry is “inactive”. Moreover, the Potency in [2] was 5.9 µM (active); in [3] it was 14.8 µM (active); in [4] it was 1.05 µM (active); in [5], 14.8 µM (active); in assay [7], 8.33 µM (active); in [14] it was 5.26 µM (active). For the same molecule, the Potency in [8] was 4.69 µM (active); in [9], 5.26 µM (active); in assay [10] it was 1.32 µM (active); in [11], 10.5 µM (active); in assay [12], 5.26 µM (active); in [13], 16.6 µM (active).
On to `C[C@H](Cn1cnc2c(N)ncnc21)OCP(=O)(O)O`, for which the Potency entry in assay [1], in assay [2], in assay [3], in [5], in [6] and in [7] was “inactive” in each case. In addition, the Potency entry in [14], in assay [15], in [9], in assay [10], in assay [11] and in assay [12] was “inactive” throughout. The Potency result in [16] and in assay [13] was “inactive” in each case.
Regarding `C[Se]CCC(N)C(=O)O` (centres undefined), the Potency result in assay [1], in assay [2], in [3], in assay [5], in assay [6] and in assay [14] was “inactive” in each case. Also, the Potency result in assay [15], in [9], in assay [10], in [11], in assay [12] and in assay [16] was “inactive” in each case. For the same molecule, the Potency result in assay [13] was “inactive”.
On to `O=C(c1ccccc1)c1ccc2n1CCC2C(=O)O` (centres undefined), for which the Potency entry in assay [1], in assay [6], in assay [7], in assay [14], in [15] and in [16] was “inactive” throughout. In addition, the Potency entry in assay [13] is “inactive”. Moreover, the Potency was 9.35 µM (active) in assay [2]; 2.35 µM (active) in assay [3]; 8.33 µM (active) in [8]; 10.5 µM (active) in [17]; 13.2 µM (active) in [11]; 2.96 µM (active) in [12].
Take `Nc1nc(Cl)nc2c1ncn2[C@H]1C[C@H](O)[C@@H](CO)O1`: the Potency in assay [1] is 3.72 µM (active); in assay [2] it was 0.235 µM (active); in [4], 0.187 µM (active); in assay [8] it was 1.05 µM (active); in [10], 2.35 µM (active); in [17], 0.935 µM (active). Besides, the results for the Potency in assay [16] and in [13] were 0.296 µM (active) and 0.0833 µM (active), respectively.
Consider `Cc1cccc(CN2CCN(C(c3ccccc3)c3ccc(Cl)cc3)CC2)c1` (centres undefined), for which the Potency entry in assay [1], in assay [15] and in assay [10] was “inactive” throughout. The Potency in assay [2] is 8.33 µM (active); in assay [3] it was 18.7 µM (active); in [6] it was 26.4 µM (active); in [11], 23.5 µM (active); in assay [12] it was 23.5 µM (active); in assay [13], 26.4 µM (active).
With `NS(=O)(=O)c1cc(C(=O)O)c(NCc2ccco2)cc1Cl`, the Potency entry in assay [1], in assay [2], in assay [3], in [5], in [7] and in [14] was “inactive” each time. The Potency result in [9], in [10], in assay [11], in [12], in [16] and in assay [13] was “inactive” each time.
For the molecule `CCCOc1ccc2nc(NC(=O)OC)[nH]c2c1`, in assay [1], the Potency result is “inactive”. Further, the Potency is 0.0118 µM (active) in assay [2]; 0.001 µM (active) in assay [4]; 0.001 µM (active) in assay [6]; 0.0066 µM (active) in [9]; 0.0105 µM (active) in [17]; 0.105 µM (active) in assay [12]. Moreover, the Potency in assay [13] was 0.0066 µM (active).
For the molecule `COc1cc2c(cc1OC)C1CC(=O)C(CC(C)C)CN1CC2` (centres undefined), the Potency entry in assay [1], in [2], in [3], in assay [6], in assay [7] and in [14] was “inactive” each time. Also, the Potency entry in [15], in assay [8], in assay [10], in assay [11], in assay [12] and in assay [16] was “inactive” each time.
As to `Cc1cc(O)c2c(c1)C(=O)c1cc(O)cc(O)c1C2=O`, the Potency in assay [1] is 0.418 µM (active); in assay [12] it was 2.09 µM (active). Also, the Potency entry in assay [2], in assay [4], in [6], in assay [7], in assay [14] and in assay [15] was “inactive” throughout. In addition, the Potency result in [10], in assay [17], in assay [11] and in [16] was “inactive” each time.
With `COc1cc(OC)c(C(=O)CCCN2CCCC2)c(OC)c1`, the Potency result in assay [1], in assay [2], in assay [3], in [4], in assay [5] and in assay [6] was “inactive” in each case. Besides, the Potency result in assay [7], in assay [15], in assay [8], in [11] and in assay [12] was “inactive” each time. In addition, the Potency in assay [18] was 0.059 µM (active).
